Reference: PubChem BioAssay (NCI)
The panel holds about 79,000 compounds, 15% with a hit somewhere; the sample as a whole holds those more often. A number with no mark means an inactive call. The source made the active and inactive calls. Cut-off read from the data, not from the text of the source: active = growth inhibition above about 70%; inactive = the rest.

Legend:
[1] = NCI Yeast Anticancer Drug Screen. Data for the rad50 strain (AID 155);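 note: 0% = growth of vehicle-only cultures of the same strain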; details: S. cerevisiae rad50 strain growth inhibition; at 50.0 µM; hits give high values
How it was run: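 Cells are treated with compound, grown, and their growth is then scored against vehicle-only cultures of the same repair-deficient yeast strain.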

[2] = NCI Yeast Anticancer Drug Screen. Data for the mec2-1 strain (AID 157); details: S. cerevisiae mec2-1 strain, at 50.0 µM, hits give high values
How it was run: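 Strain: mec2-1 (DNA repair/cell cycle alteration). Compound exposure, then growth measured; inhibition expressed relative to vehicle.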

[3] = NCI Yeast Anticancer Drug Screen. Data for the sgs1 mgt1 strain (AID 161);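 note: 0% = growth of cultures given vehicle only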; details: S. cerevisiae sgs1 mgt1 strain, at 50.0 µM, hits give high values
How it was run: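 Test agents were incubated with a DNA-repair-mutant yeast strain. Growth was then read and compared against vehicle-treated controls.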

[4] = NCI Yeast Anticancer Drug Screen. Data for the cln2 rad14 strain (AID 165);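 note: 0% = growth equal to vehicle treated cultures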; details: S. cerevisiae cln2 rad14 strain, at 50.0 µM, hits give high values
How it was run: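 Compounds are applied to the cln2 rad14 yeast strain, and growth is then compared with that of vehicle-treated cultures to give inhibition.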

[5] = NCI Yeast Anticancer Drug Screen. Data for the bub3 strain (AID 167); details: S. cerevisiae bub3 mutant strain, at 50.0 µM, hits give high values
How it was run: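 Part of a panel of yeast mutants defective in DNA damage repair or cell cycle regulation. Each strain is grown with compound, and inhibition is calculated relative to solvent-treated cultures.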

[6] = NCI Yeast Anticancer Drug Screen. Data for the mlh1 rad18 strain (AID 175); details: S. cerevisiae mlh1 rad18 strain growth inhibition; at 50.0 µM; hits give high values
How it was run: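 Read-out is yeast growth inhibition, calculated against vehicle-only controls. The compound was applied to a strain engineered with DNA damage repair alterations.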

Compound	growth inhibition [1]	growth inhibition [2]	growth inhibition [3]	growth inhibition [4]	growth inhibition [5]	growth inhibition [6]
Cc1ccc(NC(=O)CCCC(=O)C(C#N)c2nc3ccccc3s2)cc1C (stereo unspecified)	10.9%	14.6%	-9.8%	0.7%	-7.35%	15.1%
CSc1cc(Cl)c(C)cc1S(=O)(=O)NC(=O)NNc1cccc(C(F)(F)F)n1	15.2%	5.25%	9.5%	-5.4%	-4.9%	24.6%
CN(C)Cc1ccnc(Cl)n1	-16.2%	20.1%	-16.8%	-34.5%	-13.3%	-8.1%
O=C(CN1C(=O)c2ccccc2C1=O)NC(Cc1ccccc1)C(=O)O (stereo unspecified)	7.85%	-6.9%	-16.9%	-12.5%	10.1%	-9.65%
CC(C)CN(CC(C)C)C(=O)CCl	-3.1%	-0.3%	14.1%	-15.9%	6%	-1.65%
CC(=O)Oc1ccc2c(c1)c1c(OC(C)=O)c(N(C)C(C)=O)cc(OC(C)=O)c1n2C	22.4%	-0.65%	3.85%	12.4%	-3.7%	5.6%
Cc1cc(N(CCC#N)CCC#N)ccc1/C=C1N=C(/C=C/c2ccccc2)N(c2ccc(S(N)(=O)=O)cc2)C\1=O	0.75%	-0.2%	-18.8%	0.6%	-21.1%	-3.9%
CC(=O)NC(=O)NC1=NCCC(=O)N1CCc1c[nH]c2ccccc12	4.35%	-29%	-6.3%	6.25%	-19.1%	7.2%
Cc1ccc(S(=O)(=O)c2scc(-c3ccccc3)c2C)cc1	-47.2%	-57.8%	-31.1%	-8.7%	-17.9%	-13.2%
CC(=O)N(C(=O)CC(=O)N1N=C(C)C(N=Nc2cccc([N+](=O)[O-])c2)C1=O)c1ccc(Cl)cc1 (stereo unspecified)	-10.3%	-4.5%	-5.9%	-11.2%	-15.1%	2%
Cc1[nH]c(=O)[nH]c(=O)c1-n1nnc2ccccc2c1=O	21.9%	12.8%	20.7%	-7.05%	8.3%	6.8%
CC(C)(C)OC(=O)C1/C(=C/CO)CN1C(=O)OC(C)(C)C (stereo unspecified)	-17.9%	-36.2%	-12.2%	7.4%	-12.1%	-28.9%
COc1cc(C(=O)c2cocc2C(=O)c2ccc3c(c2)OCO3)cc(OC)c1OC	-17.2%	-33.3%	-10.3%	-18.4%	-25.6%	-14.8%
CC1CC(C2=CC=CCS2)=Nc2ccccc2S1 (stereo unspecified)	-8.25%	-16.2%	33.5%	19.9%	5.3%	18.8%
CCC(=O)COC(C)=O	-3.75%	-22%	-6.05%	-2.35%	-3.75%	0.95%
COC(=O)[C@@H](N1C(=O)c2ccccc2C1=O)C1(C)CC(Cl)=NO1 (stereo partly specified)	-14.4%	2.75%	-14.7%	-11.8%	4.45%	12.1%
C1=C(Oc2ccccc2)C2CC1C1CCCC21 (stereo unspecified)	-7.85%	-21.4%	-2.65%	2.05%	-5.95%	1.85%
CC1(C)[C@H](C(=O)O)CC[C@]1(C)C(=O)O	9.9%	-13.1%	1.05%	19.2%	-0.7%	11.4%
CCCCC(CC)CNCC(CC)CCCC (stereo unspecified)	33.8%	45.5%	14.8%	40.6%	5.5%	26.1%
COc1ccccc1NC(=O)Nc1ccc(Nc2ccccc2)cc1	92.7% (active)	94.2% (active)	92.2% (active)	90.3% (active)	92.2% (active)	92.7% (active)
COc1cc(C(=O)C(O)c2cc(OC)c(OC)c(OC)c2)cc(OC)c1OC (stereo unspecified)	18%	11.2%	11.1%	-13%	2.95%	28.3%

Compound	growth inhibition [1]	growth inhibition [2]	growth inhibition [3]	growth inhibition [4]	growth inhibition [5]	growth inhibition [6]
CCCCC(=CC(C)(C)C)CCCC	22.9%	-2.4%	-7.7%	7.95%	20.6%	14.5%
CC(CO)CCC(O)C(C)(O)C1CCC2(O)C3=CC(=O)C4CC(O)C(O)CC4(C)C3CCC12C (stereo unspecified)	4.05%	-23.5%	10.2%	7.75%	17.8%	-68.2%
CC(c1ccccc1)N1COc2cc3c(cc2C1)CN(C(C)c1ccccc1)CO3 (stereo unspecified)	-11.8%	0.4%	-6.8%	-28.3%	-1.3%	6.7%
O=C1C(=O)C([n+]2cccc3ccccc32)=C([O-])C2=C1C1c3ccccc3C2c2ccccc21	98.8% (active)	98.4% (active)	98.9% (active)	98.8% (active)	91% (active)	98.6% (active)
CC(=O)OCCOC1c2ccccc2-c2ccccc21	7.1%	-2.75%	18.2%	18.6%	25.3%	13.8%
Clc1ccc(N=C2c3ccccc3CN2c2ccc(Cl)cc2)cc1	-32.6%	-20.1%	-14.4%	-4.85%	-22.3%	-13.9%
Nc1cc(N)[nH]c(=S)n1	16.8%	10.2%	13.9%	-10.9%	-3.95%	-2.35%
COc1ccc(C(O)C(C)C(O)(C(F)(F)F)C(F)(F)F)cc1 (stereo unspecified)	70.5% (active)	67.7%	89.3% (active)	63.8%	72.7% (active)	90% (active)
N#CC(c1ccc(Cl)cc1)c1ccc(N(CCO)CCO)cc1 (stereo unspecified)	9.4%	1.25%	2.75%	5.85%	-12.1%	13.8%
C[N+]1(CC(O)c2ccccc2)CCCC1 (stereo unspecified)	3.55%	13.3%	-0.25%	32.6%	6.3%	-10.8%
O=S(=O)(Nc1cc(C(F)(F)F)ccc1Cl)c1ccc(F)cc1	-24.3%	-22.4%	-34.4%	7.5%	-32.6%	-8%
NS(=O)(=O)c1cc(C(=O)O)c(O)c2ccccc12	9.85%	3.3%	1.15%	-23.8%	6.6%	15.6%
O=C(NCCCCCCNC(=O)c1ccccn1)c1ccccn1	0.25%	-9.9%	9.05%	-7.15%	-14.8%	-0.8%
COc1cc2c3c(c1)[nH]c(=S)n3C(=O)C(C)S2 (stereo unspecified)	-15.9%	-34.6%	-4.9%	-6%	-3.85%	-25.6%
CNc1c2c(nc3ccccc13)CCCC2	1.95%	-10.3%	-10.1%	-44.4%	15.1%	-19.2%
COC1CCC(O)C(C=Nc2ccccc2)C1 (stereo unspecified)	4.8%	-1.85%	-11.8%	4.35%	8.5%	-18.8%
O=C1C(=O)C(CCc2ccccc2)C(=O)/C1=C\c1ccccc1 (stereo unspecified)	4.4%	17.6%	10.6%	-10.4%	-6.55%	20.2%
CCOC(=O)c1c[nH]c2c(Cl)c(C)ccc2c1=O	-40.1%	-48.1%	-17.6%	-110%	-30.1%	-4.75%
CC1(C)OC2C(=O)C3COC(O3)C2O1 (stereo unspecified)	-10.7%	-0.25%	-25.1%	-36%	0%	5.8%
CCC1SC(C)C(=O)NC1=O (stereo unspecified)	-14.8%	3.9%	-0.7%	-14.3%	-8.2%	37.1%
